Experimental data taken from PubChem BioAssay AID1377 (University of Pittsburgh Molecular Library Screening Center, 2008).
The whole screen tested about 220,000 compounds, of which about 830 (0.38%) were called active.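 The calls were made as follows: active = activation, scaled between plate controls, above about 75% (limit read from the data); inactive = activation under that limit.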 This excerpt belongs to a sample that is enriched for actives.

Experiment: rescue of L929 cells from zVAD death – primary screen (AID 1377);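 also: 0% = zVAD with DMSO and 100% = DMSO alone without zVAD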
Conditions: L929 zVAD necroptosis rescue, ATP luminescence, 24 h; at 10 µM; with zVAD 60 µM; hits give high values

SMILES	viability rescue
CC1C2Cn3c(nc4ccccc43)C1N(C)O2 (stereo not given)	0.4% (inactive)
COC(=O)C(c1ccccc1)N1CCCCCC1 (stereo not given)	0.41% (inactive)
CCCC[N+]1(C)C2CC(OC(=O)C(CO)c3ccccc3)CC1C1OC12 (stereo not given)	-0.33% (inactive)
CN1CCN(/N=C/c2c[nH]c3ccccc23)CC1	-0.46% (inactive)
COC(=O)N1C(c2ccccc2)C1c1ccccc1 (stereo not given)	83.8% (active)
